30 compounds from PubChem BioAssay (NCI) can be followed below.

Assay in all cases: NCI-60 one-dose screen, 48 h (100 = growth as untreated, 0 = no growth, -100 = all killed)
Holding throughout (details): 10 µM unless noted

Assay [1] deals with T-47D breast.
In assay [2] the test system is BT-549 breast.
For assay [3], the system named is MDA-MB-435 melanoma.
In assay [4] the test system is SW-620 colon.
The test system of assay [5] is MCF7 breast.
Assay [6] concerns HCT-116 colon.
Assay [7] has as its system HCC-2998 colon.
The test system of assay [8] is KM12 colon.

Compounds without any hit were thinned out: in the full panel of roughly 83,000, 20% have a hit.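 In brief: 96-well plates, 48 h treatment, single concentration, percent growth endpoint.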 A number with no mark means an inactive call. Calls of active or inactive are those of the source. The calls were made as follows: active = growth percent below 10; inactive = the rest.

On to `CN(C)c1ccc(-c2ccc(-c3ccc(C(=N)N)c(F)c3)s2)cc1`, for which the growth in assay [1] was -60.3% (active); in assay [2], 95.7%; in assay [3] it was -95.4% (active); in assay [4], -75% (active); in assay [5] it was -69.7% (active); in assay [6] it was -89.3% (active). The growth is -95.4% (active) in assay [7] and -87.9% (active) in assay [8].
For the compound `Nc1c2c(nc3ccc(Br)cc13)CC(c1ccccc1)CC2=O` (stereo not given), the growth in assay [1] was 43.1%; in assay [2], 42.9%; in assay [3], -43.4% (active); in assay [4] it was 26.1%; in assay [5], 21.1%; in assay [6] it was 31.9%. In addition, the growth in assay [7] is 62.9%; in assay [8] it was 24.7%.
As for `Cc1cc2nc3c4cc(O)ccc4n(CCN(C)C)c3nc2cc1C`, the growth in assay [1] was 4.84% (active); in assay [2], 15.8%; in assay [3], 3.8% (active); in assay [4], 3.53% (active); in assay [5], -10.1% (active); in assay [6] it was -0.74% (active). Also, the growth in assay [7] was -22.5% (active); in assay [8] it was 10.2%.
`CC(c1ccccc1)N1C(=O)C(C2SC(=S)N(C(C)c3ccccc3)C2=O)SC1=S` (stereo not given): the growth in assay [1] is 73.2%; in assay [2], 89.5%; in assay [3], 57.2%; in assay [4] it was 54.7%; in assay [5], 25.8%; in assay [6], 57%. Besides, the growth in assay [7] is 107%; in assay [8], 67.9%.
As for `CC1(C)C(=O)/C(=C\c2ccccn2)C[C@]2(C)[C@H]3CC[C@@H]4[C@@H](C(=O)/C=C/c5ccccn5)CC[C@@]4(C)[C@]3(C)CC[C@@H]12`, the growth in assay [1] was 3.15% (active); in assay [2] it was -13.6% (active); in assay [3], 4.49% (active); in assay [4], 0.595% (active); in assay [5], 12%; in assay [6], -69.6% (active). The growth in assay [7] is -79.7% (active); in assay [8], -76.2% (active).
For `COc1cccc2c1C(=O)c1c(O)c3c(c(O)c1C2=O)C[C@@](O)(C(=O)CO)C[C@@H]3OC1C[C@H](N)[C@H](O)[C@H](C)O1` (stereo not given in full), the growth in assay [1] was -0.159% (active); in assay [2] it was -56.5% (active); in assay [3], -82.6% (active); in assay [4], 1.37% (active); in assay [5], 4.42% (active); in assay [6], 3.07% (active). The figures for the growth in assay [7] and in assay [8] were -45.9% (active) and -14.2% (active), respectively.
Regarding `COc1cc2[nH]c(C(=O)c3cc(OC)c(OC)c(OC)c3)c(N)c2cc1C#CC1CC1`, the growth was 32.8% in assay [1]; 53.4% in assay [2]; 2.06% (active) in assay [3]; 22.5% in assay [4]; 17.6% in assay [5]; 19.1% in assay [6]. In addition, the values for the growth in assay [7] and in assay [8] were 66.1% and 18%, respectively.
With `Cc1cc(N=O)cc(C(C)(C)C)c1O`, the growth is 85.4% in assay [1]; 97.7% in assay [2]; 99.4% in assay [3]; 94.8% in assay [4]; 93.6% in assay [5]; 88.1% in assay [6]. Also, the growth in assay [7] was 106%; in assay [8], 102%.
As to `O=S(=O)(NCCNc1cc(-c2cn(-c3ccccc3)nc2-c2cccc(O)c2)ccn1)c1ccc(Br)cc1`, the growth in assay [1] was 10.5%; in assay [2], 45.6%; in assay [3] it was 22.4%; in assay [4], 32.4%; in assay [5], 13%; in assay [6], 24%. Also, the growth was -61.8% (active) in assay [7] and 17.3% in assay [8].
Regarding `Oc1cc(/C=C/c2nc(N3CCOCC3)c3cc(Cl)c(Cl)cc3n2)cc(O)c1O`, the growth is 94.9% in assay [1]; 95.5% in assay [2]; 106% in assay [3]; 107% in assay [4]; 106% in assay [5]; 104% in assay [6]. Further, the growth in assay [7] was 104%; in assay [8] it was 111%.
Take `Cn1c(=O)c2c(nc(N3CCCC3)n2C)n(C)c1=O`: the growth is 90.5% in assay [1]; 97% in assay [2]; 107% in assay [3]; 106% in assay [4]; 99.1% in assay [5]; 93.3% in assay [6]. Besides, the growth was 108% in assay [7] and 101% in assay [8].
As for `NNC(=O)c1nc2ccccc2[nH]1`, the growth was 89.8% in assay [1]; 95.4% in assay [2]; 109% in assay [3]; 105% in assay [4]; 104% in assay [5]; 91.3% in assay [6]. Also, the growth is 104% in assay [7] and 102% in assay [8].
`COc1cc(-c2cc3ncccc3c3[nH]c(=O)c4cccnc4c23)cc(OC)c1OC`: the growth in assay [1] was 37.5%; in assay [2] it was 49.1%; in assay [3] it was -26.2% (active); in assay [4], 32.9%; in assay [5], 17.3%; in assay [6] it was 17.8%. Further, the growth in assay [7] is 48.5%; in assay [8], 30.7%.
Turning to `COc1cc2c(cc1-c1c(C)noc1C)ncc1nc(C3CCCCC3)n([C@@H](C)COC(F)F)c12`, the growth in assay [1] was 25%; in assay [2], 52.9%; in assay [3] it was 28.2%; in assay [4] it was 59.2%; in assay [5] it was 12.1%; in assay [6] it was 24.8%. In addition, the growth in assay [7] is 50.5%; in assay [8], 35.9%.
With `COc1cnc2c(c1)C(=O)c1c-2n(CCCN2CCN(CCO)CC2)c(=O)c2cc([N+](=O)[O-])ccc12`, the growth is 64.4% in assay [1]; 65.6% in assay [2]; 40.8% in assay [3]; -48.8% (active) in assay [4]; -6.37% (active) in assay [5]; -87.6% (active) in assay [6]. For the same compound, the growth in assay [7] is 80%; in assay [8], 32.4%.
With `C=C(C)[C@@H]1CC[C@]2(C(=O)NNC(=O)c3cccnc3)CC[C@]3(C)[C@H](CC[C@@H]4[C@@]5(C)CCCNC(C)(C)[C@@H]5CC[C@]43C)[C@@H]12`, the growth was 57.6% in assay [1]; 82.3% in assay [2]; 83.6% in assay [3]; 85.7% in assay [4]; 59% in assay [5]; 45.7% in assay [6]. The growth was 73.4% in assay [7] and 78.4% in assay [8].
Regarding `NCCn1cc(-c2nc(-c3c[nH]c4ncccc34)cs2)c2ccccc21`, the growth is 22.6% in assay [1]; 98.9% in assay [2]; 98.3% in assay [3]; 96.1% in assay [4]; 60.4% in assay [5]; 94.5% in assay [6]. The growth in assay [7] was 93.8%; in assay [8], 73.4%.
With `CC1(C)CC[C@]2(C(=O)NCCNCCN)CC[C@]3(C)C(=CC[C@@H]4[C@@]5(C)CCC(=O)C(C)(C)[C@@H]5CC[C@]43C)[C@@H]2C1`, the growth was -71.1% (active) in assay [1]; 83.5% in assay [2]; 61% in assay [3]; -78.4% (active) in assay [4]; -23.8% (active) in assay [5]; -54% (active) in assay [6]. Further, the growth in assay [7] is 24.5%; in assay [8], 9.99% (active).
Consider `Nc1c2c(nc3ccc(Cl)cc13)CC(c1ccccc1)CC2=O` (stereo not given), for which the growth in assay [1] is 54.1%; in assay [2] it was 39.8%; in assay [3], -39.7% (active); in assay [4] it was 24.8%; in assay [5], 19%; in assay [6], 20.3%. The growth in assay [7] was 67.3%; in assay [8] it was 26.4%.
As to `Cc1cccc(C)c1NC(=O)CSC(=S)N1CCCCC1`, the growth is 85.4% in assay [1]; 105% in assay [2]; 110% in assay [3]; 103% in assay [4]; 97.8% in assay [5]; 99.7% in assay [6]. Further, the growth in assay [7] was 100%; in assay [8], 97.8%.
`O=C(O)/C(=C/c1ccc(O)cc1)c1ccccc1`: the growth in assay [1] is 94.6%; in assay [2] it was 95.5%; in assay [3] it was 109%; in assay [4], 105%; in assay [5], 98%; in assay [6], 92.7%. Further, the growth was 95.8% in assay [7] and 107% in assay [8].
As to `C=C(C)[C@@H]1CC[C@]2(C(=O)N3CCN(C)CC3)CC[C@]3(C)[C@H](CC[C@@H]4[C@@]5(C)C/C(=C/c6ccc(C(F)(F)F)cc6)C(=O)C(C)(C)[C@@H]5CC[C@]43C)[C@@H]12`, the growth in assay [1] is 79.9%; in assay [2], 102%; in assay [3], 97.2%; in assay [4], 99.5%; in assay [5], 87.5%; in assay [6] it was 89.8%. Besides, the growth was 107% in assay [7] and 97% in assay [8].
Regarding `COc1cc(/C=C/c2cc(/C=C/c3ccc(O)c(OC)c3)n(-c3ccc(Cl)cc3)c(=O)n2)ccc1O`, the growth in assay [1] is 86%; in assay [2], 66.9%; in assay [3], 74.9%; in assay [4], 85.6%; in assay [5] it was 47.6%; in assay [6] it was 50.6%. Moreover, the growth in assay [7] is 104%; in assay [8], 77%.
Regarding `C=C(C)[C@@H]1CC[C@]2(C)[C@H](CC[C@@H]3[C@H]4[C@H]5OC[C@@]4(CCC5(C)C)CC[C@]32C)[C@@]1(C)CCCN`, the growth in assay [1] was 23%; in assay [2], 93.8%; in assay [3], 49.2%; in assay [4], -45.1% (active); in assay [5] it was 0.266% (active); in assay [6] it was 4.71% (active). Moreover, the growth in assay [7] was -68.4% (active); in assay [8] it was 23.9%.
Consider `COc1ccc(-c2cc(/C=C/C(=O)c3ccc(OC)c(OC)c3)[nH]n2)cc1`, for which the growth in assay [1] was 22.2%; in assay [2], -34.2% (active); in assay [3], 21.3%; in assay [4], -70.5% (active); in assay [5], 6.07% (active); in assay [6], -40.7% (active). For the same compound, the growth was 92.7% in assay [7] and -79.9% (active) in assay [8].
As to `O=C(N/N=C/c1ccccc1SSc1ccccc1/C=N/NC(=O)c1ccccc1)c1ccccc1`, the growth in assay [1] is 43.6%; in assay [2], 30.1%; in assay [3], 46.1%; in assay [4] it was 41.6%; in assay [5], 10.1%; in assay [6], 24.6%. The growth in assay [7] is 55.6%; in assay [8] it was 36.4%.
Regarding `COc1cccc(-c2nn(-c3ccccc3)cc2-c2ccnc(NCCNS(=O)(=O)c3ccccc3)c2)c1`, the growth in assay [1] is 4.18% (active); in assay [2], 36.5%; in assay [3], 10.7%; in assay [4], 43.9%; in assay [5], 14.9%; in assay [6], 29.4%. Moreover, the results for the growth in assay [7] and in assay [8] were 26.8% and 21.7%, respectively.
With `CC(=O)Oc1ccccc1C(=O)/C=C/c1cccc([N+](=O)[O-])c1`, the growth was 74.2% in assay [1]; 104% in assay [2]; 55.7% in assay [3]; 43% in assay [4]; 39.9% in assay [5]; 10.8% in assay [6]. Besides, the figures for the growth in assay [7] and in assay [8] were 101% and 34.7%, respectively.
For the compound `COC(c1ccccc1)(c1ccccc1)c1ccccc1`, the growth was 87.1% in assay [1]; 95.7% in assay [2]; 108% in assay [3]; 99.1% in assay [4]; 115% in assay [5]; 104% in assay [6]. The results for the growth in assay [7] and in assay [8] were 142% and 82.2%, respectively.
As to `Cn1cc(-c2csc(-c3cn(CCCN4CCCCC4)c4ccc(Br)cc34)n2)c2cccnc21`, the growth in assay [1] was 21.8%; in assay [2] it was 70.9%; in assay [3], -69.5% (active); in assay [4], -74.3% (active); in assay [5] it was -64.6% (active); in assay [6], -89.5% (active). For the same compound, the growth is 85.5% in assay [7] and 9.18% (active) in assay [8].
